According to PubChem BioAssay (NCATS):
Inconclusive results are not listed. Activity calls are given as the source filed them. Unless noted, calls come from the whole dose curve; as a rule, active = well fitted curve in the direction sought with a large enough effect; inconclusive = small, poorly fitted or top-dose-only effect, or another doubt; inactive = no such curve, though single readings can be large; an effect the other way counts as inactive or inconclusive.

Experiments:
[1] = molecular target: Lysosomal acid glucosylceramidase (Homo sapiens) (UniProt P04062); experiment: Glucocerebrosidase-p2 (AID 348; in the data active = potency below about 10 µM; note: potency is the fitted concentration of half-maximal effect); conditions: purified GBA, blue fluorogenic substrate, 40 min
Lysosomal acid glucosylceramidase (Homo sapiens), sequence (P04062 whole entry, looked up): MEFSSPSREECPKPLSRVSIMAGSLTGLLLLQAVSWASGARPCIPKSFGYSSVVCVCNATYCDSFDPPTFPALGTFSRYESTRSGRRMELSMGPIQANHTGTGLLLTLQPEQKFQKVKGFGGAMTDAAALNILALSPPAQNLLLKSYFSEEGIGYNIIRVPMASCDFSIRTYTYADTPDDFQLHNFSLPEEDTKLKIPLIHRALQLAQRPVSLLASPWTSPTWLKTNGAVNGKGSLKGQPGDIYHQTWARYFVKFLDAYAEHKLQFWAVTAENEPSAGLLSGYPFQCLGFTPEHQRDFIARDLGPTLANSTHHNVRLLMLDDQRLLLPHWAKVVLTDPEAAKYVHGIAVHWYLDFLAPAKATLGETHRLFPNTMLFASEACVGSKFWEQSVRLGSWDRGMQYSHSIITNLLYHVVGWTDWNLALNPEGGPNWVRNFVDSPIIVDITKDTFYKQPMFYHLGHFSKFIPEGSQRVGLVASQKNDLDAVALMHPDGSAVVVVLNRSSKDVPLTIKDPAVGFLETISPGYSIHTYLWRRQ
Summary of the method: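 Compounds titrated from 0.6 nM upwards against 0.2 nM enzyme in pH 5.9 citric acid/KH2PO4, taurocholate, tween-20; blue fluorogenic substrate 80 uM, 40 min room temperature, stopped and read Ex 365/Em 440 for AC50.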

[2] = molecular target: Cytochrome P450 1A2 (Homo sapiens) (UniProt P05177); experiment: p450-cyp1a2 (AID 410; calls by dose curve; note: potency is the fitted concentration of half-maximal effect;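 for activity change, negative = inhibition: -100% = full effect of reference inhibitor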); conditions: recombinant CYP1A2, luciferin-ME demethylation, luminescence; series mostly up to 57 µM
Cytochrome P450 1A2 (Homo sapiens), sequence (P05177 whole entry, looked up): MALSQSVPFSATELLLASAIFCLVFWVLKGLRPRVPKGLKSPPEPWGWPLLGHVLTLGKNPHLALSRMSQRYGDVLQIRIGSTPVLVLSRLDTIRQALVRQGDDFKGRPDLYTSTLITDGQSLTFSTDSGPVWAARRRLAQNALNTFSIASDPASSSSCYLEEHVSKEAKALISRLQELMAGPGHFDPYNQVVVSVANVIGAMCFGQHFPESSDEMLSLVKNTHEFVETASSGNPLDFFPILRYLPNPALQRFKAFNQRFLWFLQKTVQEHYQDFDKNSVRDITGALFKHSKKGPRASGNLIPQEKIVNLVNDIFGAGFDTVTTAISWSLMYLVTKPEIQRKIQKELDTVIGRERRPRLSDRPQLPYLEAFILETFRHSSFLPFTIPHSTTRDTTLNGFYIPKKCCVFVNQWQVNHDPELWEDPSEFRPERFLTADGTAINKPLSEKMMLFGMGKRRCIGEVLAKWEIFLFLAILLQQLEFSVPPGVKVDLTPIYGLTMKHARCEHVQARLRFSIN
Summary of the method: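 20nM CYP1A2 with 100uM Luciferin-ME (at Km) in 100mM KPO4; compound preincubated 10 min, NADPH regeneration added, 60 min at room temperature. Luciferin quantified by luminescence after detection reagent; normalized to 57 uM furafylline.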

[3] = molecular target: Glucocorticoid receptor (Homo sapiens) (UniProt P04150); experiment: GR-GFP Redistribution (AID 450;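 active = compounds whose dose series gives a full or clear partial fitted curve of increased nuclear translocation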; note: potency is the fitted concentration of half-maximal effect); conditions: U2OS GR-GFP nuclear translocation, laser cytometry, 2 h
Glucocorticoid receptor (Homo sapiens), sequence (P04150 whole entry, looked up, the tested form may be a part): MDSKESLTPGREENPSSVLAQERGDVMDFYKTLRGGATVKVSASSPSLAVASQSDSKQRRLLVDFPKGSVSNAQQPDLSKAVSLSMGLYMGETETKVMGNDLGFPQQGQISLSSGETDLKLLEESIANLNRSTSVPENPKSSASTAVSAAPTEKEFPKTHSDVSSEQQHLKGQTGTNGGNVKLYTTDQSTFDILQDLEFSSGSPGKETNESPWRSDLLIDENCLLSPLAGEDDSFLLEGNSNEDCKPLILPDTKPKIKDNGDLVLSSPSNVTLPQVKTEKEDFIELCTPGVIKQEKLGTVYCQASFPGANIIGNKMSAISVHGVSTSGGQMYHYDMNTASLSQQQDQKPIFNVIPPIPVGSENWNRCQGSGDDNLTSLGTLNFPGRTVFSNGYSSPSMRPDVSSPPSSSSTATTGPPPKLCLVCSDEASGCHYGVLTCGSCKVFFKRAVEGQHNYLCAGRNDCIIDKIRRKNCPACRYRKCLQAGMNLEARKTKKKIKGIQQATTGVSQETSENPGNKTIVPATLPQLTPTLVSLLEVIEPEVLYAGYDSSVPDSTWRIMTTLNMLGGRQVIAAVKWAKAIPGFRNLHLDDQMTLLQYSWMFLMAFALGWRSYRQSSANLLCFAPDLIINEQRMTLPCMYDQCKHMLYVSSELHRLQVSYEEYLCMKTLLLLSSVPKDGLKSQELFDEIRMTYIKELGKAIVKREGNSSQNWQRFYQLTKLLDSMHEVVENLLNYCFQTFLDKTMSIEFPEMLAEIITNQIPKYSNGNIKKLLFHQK

[4] = molecular target: Glucocorticoid receptor (Homo sapiens) (UniProt P04150); experiment: GR-EFC Redistribution (AID 451; calls by dose curve; note: potency is the fitted concentration of half-maximal effect); conditions: CHO-K1 GR-EFC translocation, beta-gal luminescence, 2 h
Summary of the method: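 CHO-K1 cells stably expressing nuclear-localized β-gal enzyme acceptor and GR fused C-terminally to the enzyme donor fragment; ligand-driven nuclear translocation restores β-gal by complementation. Compounds titrated up to 46 uM final, 2 h at 37 °C; luminescence read.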

[5] = molecular target: Mitogen-activated protein kinase 10 (Mus musculus) (UniProt Q61831); experiment: JNK3 AlphaScreen Assay (AID 530; active = well fitted curve in either direction with a large enough effect, not every such curve was filed as active;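 note: kinase came from lysate of stimulated human HepG2 cells; signal reports phosphorylation of biotinylated GST-cJun 1-79 at Ser73 with 10 µM ATP; % is set by controls: 0 for no effect and ±100 for the full control effect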); conditions: JNK3 lysate, c-Jun phosphorylation; series mostly up to 57.1 µM
Summary of the method: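 Inhibitors reduce antibody binding to phosphorylated biotin-cJun, lowering AlphaScreen luminescence. Lysates from HepG2 cells pre-activated by IL-1beta plus TNF-alpha supplied JNK3; compounds were titrated.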

[6] = molecular target: 3',5'-cyclic-AMP phosphodiesterase 4B (Homo sapiens) (UniProt Q07343); experiment: qHTS Assay for Inhibitors of PDE-IV (AID 607; active = well fitted activation curve with a large enough effect in the main read-out, with a control signal flat, not every such curve was filed as active; note: % of control where 0% means no effect); conditions: HEK293 ACTOne CNG channel cells, membrane potential fluorescence; series mostly up to 22.9 µM
3',5'-cyclic-AMP phosphodiesterase 4B (Homo sapiens), sequence (Q07343 whole entry, looked up): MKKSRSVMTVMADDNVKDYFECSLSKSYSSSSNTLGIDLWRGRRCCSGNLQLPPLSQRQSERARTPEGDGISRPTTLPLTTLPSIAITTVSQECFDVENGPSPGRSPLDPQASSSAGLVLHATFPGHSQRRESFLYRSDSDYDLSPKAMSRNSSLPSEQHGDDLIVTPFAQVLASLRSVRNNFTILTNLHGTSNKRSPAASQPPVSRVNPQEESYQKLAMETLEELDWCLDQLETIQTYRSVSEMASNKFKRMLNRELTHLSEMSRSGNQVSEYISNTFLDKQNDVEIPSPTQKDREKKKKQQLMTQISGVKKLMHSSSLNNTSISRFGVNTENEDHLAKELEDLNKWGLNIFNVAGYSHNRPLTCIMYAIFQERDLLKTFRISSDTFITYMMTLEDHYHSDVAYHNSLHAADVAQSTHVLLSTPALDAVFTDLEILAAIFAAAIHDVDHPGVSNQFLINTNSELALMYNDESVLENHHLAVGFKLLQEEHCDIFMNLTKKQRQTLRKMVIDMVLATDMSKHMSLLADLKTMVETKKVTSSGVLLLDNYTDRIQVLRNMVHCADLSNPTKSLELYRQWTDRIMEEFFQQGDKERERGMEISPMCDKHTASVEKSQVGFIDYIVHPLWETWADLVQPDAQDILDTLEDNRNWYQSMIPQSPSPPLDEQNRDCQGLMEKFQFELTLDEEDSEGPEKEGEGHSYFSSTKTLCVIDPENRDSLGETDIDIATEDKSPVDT
Summary of the method: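 Live HEK293 cells with a modified cyclic nucleotide-gated (CNG) channel report intracellular cAMP via membrane-potential dye fluorescence (ex 535/em 590 nm). Endogenous PDE-IV was targeted. Compounds were tested at up to 22.9 uM final; RO 20-1724 100 uM served as control.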

[7] = qHTS Assay for Lipid Storage Modulators (AID 1519; calls by dose curve); conditions: Drosophila S3 cells, BODIPY lipid droplet/cell ratio, laser cytometry, cells loaded with oleic acid; for activity change, negative = inhibition: at 57.5 µM (top of the series)
Summary of the method: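 Cells seeded at 5,000 per well were treated with compounds over a concentration series and loaded with oleic acid (400 uM, as added). Lipid droplet fluorescence (488 nm excitation, 500-530 nm channel) was read by laser-scanning cytometry and normalized to 20 uM Triacsin C.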

[8] = molecular target: Dual specificity protein kinase CLK4 (Homo sapiens) (UniProt Q9HAZ1); experiment: qHTS Assay for Inhibitors of CDC-like Kinase 4 (Kinase-Glo Assay) (AID 1770); conditions: recombinant Clk4, Kinase-Glo ATP depletion luminescence; series mostly up to 66.7 µM; note: nearly all actives have a fitted effect of over 65% in size; note: potency is the fitted concentration of half-maximal effect
Dual specificity protein kinase CLK4 (Homo sapiens), sequence (Q9HAZ1 whole entry, looked up): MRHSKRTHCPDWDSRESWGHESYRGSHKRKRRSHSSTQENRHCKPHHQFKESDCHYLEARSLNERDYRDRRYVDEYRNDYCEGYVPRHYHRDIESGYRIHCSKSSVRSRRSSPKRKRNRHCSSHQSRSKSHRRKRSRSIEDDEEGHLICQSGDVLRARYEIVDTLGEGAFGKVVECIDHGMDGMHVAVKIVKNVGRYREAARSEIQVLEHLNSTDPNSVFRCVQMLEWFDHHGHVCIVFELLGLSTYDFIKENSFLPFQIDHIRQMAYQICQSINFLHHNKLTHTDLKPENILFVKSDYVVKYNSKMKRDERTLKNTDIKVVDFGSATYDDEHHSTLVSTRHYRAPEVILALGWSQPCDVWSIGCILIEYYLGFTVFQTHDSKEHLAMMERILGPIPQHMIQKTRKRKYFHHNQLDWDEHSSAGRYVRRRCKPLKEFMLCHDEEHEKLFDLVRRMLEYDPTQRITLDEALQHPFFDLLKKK
Summary of the method: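 25 nM Clk4 with 100 uM RS repeat peptide and 1 uM ATP (final) in Tris pH7.5, 10 mM MgCl2, 4.5 h at room temperature. Remaining ATP measured by Kinase-Glo luciferase luminescence.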

[9] = molecular target: Dual specificity protein kinase CLK4 (Homo sapiens) (UniProt Q9HAZ1); experiment: qHTS Assay for Inhibitors of CDC-like Kinase 4 (ADP-Glo Assay) (AID 1771); conditions: recombinant CLK4, ADP-Glo luminescence; series mostly up to 80 µM; note: nearly all actives have a fitted effect of over 70% in size; note: potency is the fitted concentration of half-maximal effect
Summary of the method: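 25 nM Clk4 with 100 uM RS repeat peptide and 1 uM ATP (final) in buffer with 2 mM MgCl2, 0.5 mM EGTA, 2.5 mM DTT, 0.01% Triton X-100; 1 h at room temperature; ADP-Glo luminescence for ADP formed.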

[10] = molecular target: Dual specificity protein kinase CLK4 (Homo sapiens) (UniProt Q9HAZ1); experiment: qHTS Assay for Inhibitors of CDC-like Kinase 4 (ADP-FP Assay) (AID 1795); conditions: Transcreener ADP fluorescence polarization; series mostly up to 50 µM; note: nearly all actives have a fitted effect of over 60% in size; note: potency is the fitted concentration of half-maximal effect
Summary of the method: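 Recombinant Clk4 (6.25 nM) phosphorylated 100 uM RS repeat peptide with 1 uM ATP in 25 mM Tris pH 7.5, 10 mM MgCl2, 0.5 mM EGTA, 2.5 mM DTT, 0.01% Triton X-100 for 1 h. ADP was detected by Transcreener ADP2 competitive fluorescence polarization after 30 min at room temperature.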

[11] = molecular target: Ubiquitin carboxyl-terminal hydrolase 1 (Homo sapiens) (UniProt O94782); experiment: Inhibitors of USP1/UAF1: Pilot qHTS (AID 504865); conditions: purified USP1/UAF1, Ub-rhodamine cleavage fluorescence; series mostly up to 54.9 µM;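 note: rhodamine fluorescence freed from ubiquitin-rhodamine substrate followed over time; top concentration of the series differs between compounds; % is set by controls: 0 for no effect and ±100 for the full control effect; nearly all actives have a fitted effect of over 35% in size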
Ubiquitin carboxyl-terminal hydrolase 1 (Homo sapiens), sequence (O94782 whole entry, looked up): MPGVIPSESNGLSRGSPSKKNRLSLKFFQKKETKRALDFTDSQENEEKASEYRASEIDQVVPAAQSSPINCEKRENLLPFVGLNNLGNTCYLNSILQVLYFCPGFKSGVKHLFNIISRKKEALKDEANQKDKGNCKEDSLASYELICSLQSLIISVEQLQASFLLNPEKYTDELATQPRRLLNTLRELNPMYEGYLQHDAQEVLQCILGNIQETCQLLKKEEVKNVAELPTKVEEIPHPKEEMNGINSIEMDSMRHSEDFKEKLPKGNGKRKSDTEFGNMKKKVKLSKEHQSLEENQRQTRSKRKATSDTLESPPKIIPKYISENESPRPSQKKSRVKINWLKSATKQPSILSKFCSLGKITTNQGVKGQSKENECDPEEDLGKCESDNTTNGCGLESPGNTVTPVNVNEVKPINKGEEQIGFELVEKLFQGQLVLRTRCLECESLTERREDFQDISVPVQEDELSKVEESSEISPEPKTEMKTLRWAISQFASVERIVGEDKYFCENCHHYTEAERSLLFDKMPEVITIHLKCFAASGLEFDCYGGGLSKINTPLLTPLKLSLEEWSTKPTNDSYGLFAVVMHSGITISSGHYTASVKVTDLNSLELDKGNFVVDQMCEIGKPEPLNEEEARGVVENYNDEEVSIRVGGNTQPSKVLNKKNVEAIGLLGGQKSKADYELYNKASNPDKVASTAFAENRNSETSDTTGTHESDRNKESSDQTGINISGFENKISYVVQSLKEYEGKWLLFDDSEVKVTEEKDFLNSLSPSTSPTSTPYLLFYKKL
Summary of the method: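 USP1/UAF1 complex at 1 nM preincubated 15 min at room temperature with compound, then Ub-Rho substrate added at 150 nM final. Fluorescence (480/540 nm) read kinetically in 50 mM HEPES pH 7.8, 0.5 mM EDTA, 1 mM TCEP, 0.1 mg/ml BSA, 0.01% Tween-20.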

[12] = Primary qHTS for small molecule stabilizers of the endoplasmic reticulum resident proteome: Secreted ER Calcium Modulated Protein (SERCaMP) assay (AID 1508630); conditions: SH-SY5Y GLuc-SERCaMP (Gaussia luciferase released on ER calcium loss) secretion, thapsigargin, luminescence; series mostly up to 38.4 µM; note: % is set by controls: 0 for no effect and ±100 for the full control effect
Summary of the method: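 GLuc-SERCaMP-expressing SH-SY5Y cells, pretreated 16 h with compound, are challenged with thapsigargin to empty ER calcium stores; after 4 h, coelenterazine is added directly to the medium and luminescence is imaged.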

[13] = molecular target: Cytochrome P450 3A4 (Homo sapiens) (UniProt P08684); experiment: qHTS Assay for Activators of Cytochrome P450 3A4 (AID 885); conditions: recombinant CYP3A4, Luciferin-PPXE luminescence, 60 min; series mostly up to 57.1 µM; note: nearly all actives have a fitted effect of over 65% in size
Cytochrome P450 3A4 (Homo sapiens), sequence (P08684 whole entry, looked up): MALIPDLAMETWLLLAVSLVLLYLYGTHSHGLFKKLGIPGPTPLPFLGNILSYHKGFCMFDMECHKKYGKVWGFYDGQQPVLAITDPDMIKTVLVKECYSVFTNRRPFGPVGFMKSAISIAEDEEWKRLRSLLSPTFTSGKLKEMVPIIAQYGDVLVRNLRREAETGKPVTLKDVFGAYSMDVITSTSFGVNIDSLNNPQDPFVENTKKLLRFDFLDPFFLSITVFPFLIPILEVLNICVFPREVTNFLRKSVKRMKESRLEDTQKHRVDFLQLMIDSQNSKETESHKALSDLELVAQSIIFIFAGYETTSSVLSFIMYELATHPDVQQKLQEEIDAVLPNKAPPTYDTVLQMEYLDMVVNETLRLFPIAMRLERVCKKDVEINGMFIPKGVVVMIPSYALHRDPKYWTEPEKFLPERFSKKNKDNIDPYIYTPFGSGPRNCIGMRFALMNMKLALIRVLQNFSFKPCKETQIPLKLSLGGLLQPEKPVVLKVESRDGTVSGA
Summary of the method: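 Quantitative HTS format: compounds preincubated with 20nM human CYP3A4 and Luciferin-PPXE substrate at KM, reaction started by NADPH regeneration, stopped after 60 min, luciferase luminescence read 20 min later.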

[14] = qHTS Assay for Identification of Small Molecule Agonists for Hypoxia Response Element Signaling Pathway (AID 914; active = well fitted activation curve with a large enough effect in the signal ratio, with a control signal flat, not every such curve was filed as active; the % refers to the signal ratio; note: potency is the fitted concentration of half-maximal effect); conditions: ME-180 HRE-bla reporter, beta-lactamase ratio, CoCl2, 17 h; activation: stronger effect = higher value
Summary of the method: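 HRE-bla ME-180 assay for agonist-like enhancement of an EC50 CoCl2 stimulus: 17 h at 37 degrees Celsius, CCF4 for 2.5 h, ratiometric 460/530 nm signal converted to %Activity and fitted to AC50.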

[15] = AP1 Signaling Pathway (AID 357; active = well fitted curve in either direction with a large enough effect, not every such curve was filed as active;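 note: ME-180 reporter cells stimulated with EGF at its EC50 level; % is set by controls: 0 for no effect and ±100 for the full control effect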); conditions: ME-180 AP-1-bla reporter, EGF-induced, beta-lactamase ratio, 5 h; at 7.69 µM (top of the series) unless noted
Summary of the method: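 Read-out was the 460nm/530nm emission ratio (excitation 405nm) after CCF4 loading for 2.5 hours at room temperature. Cells carried an AP-1-driven beta-lactamase reporter, were stimulated with EC50 EGF plus compound for 5 hours, and AC50 values came from titrations.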

[16] = NFAT Signaling Pathway (AID 444; active = well fitted curve in either direction with a large enough effect, not every such curve was filed as active;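 note: carbachol stimulus at about its EC50 of 1 µM final; % is set by controls: 0 for no effect and ±100 for the full control effect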); conditions: Jurkat NFAT-bla M1, carbachol, beta-lactamase ratio, 5 h; at 7.69 µM (top of the series) unless noted
Summary of the method: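 Jurkat cells carrying an NFAT-driven β-lactamase reporter and co-transfected muscarinic M1 receptor were treated with compound plus carbachol (1 uM final, an EC50 level) for 5 h at 37 °C. CCF4 loading followed for 1 h at RT; 460/530 nm ratio gave %activity.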

[17] = Stat Signaling Pathway (AID 446; active = well fitted curve in either direction with a large enough effect, not every such curve was filed as active); conditions: ME-180 (cervical carcinoma) SIE beta-lactamase reporter, IL-6 stimulated, 5 h; at 7.69 µM (top of the series) unless noted
Summary of the method: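 IL-6/STAT signaling read in ME-180 cells via an SIE beta-lactamase reporter. Stimulus was 40 pM IL-6 (its AC50) for 5 hrs, so both activation and inhibition register.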

[18] = molecular target: Cytochrome P450 3A4 (Homo sapiens) (UniProt P08684); experiment: qHTS Assay for Inhibitors and Substrates of Cytochrome P450 3A4 (AID 884); conditions: recombinant CYP3A4, Luciferin-PPXE luminescence; series mostly up to 57.1 µM; note: potency is the fitted concentration of half-maximal effect; nearly all actives have a fitted effect of over 50% in size
Summary of the method: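 20 nM human CYP3A4 with 25 uM Luciferin-PPXE (at KM) in 200 mM KPO4, preincubated 10 min with compound; NADPH regeneration started a 60 min RT reaction. Luciferin detected by luminescence, normalized to 57 uM ketoconazole as full inhibition.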

[19] = measured here: cell count channel max response
[20] = measured here: lipid channel max response

Row | SMILES | Potency [1] | Potency [2] | Potency [3] | Potency [4] | outcome [5] | Potency [6] | activity change, negative = inhibition [7] | max response [7, 19] [%] | max response [7, 20] [%] | Potency [8] | Potency [9] | Potency [10] | Potency [11] | Potency [12] | Potency [13] | Potency [14] | activity change, negative = inhibition [15] | activity change, negative = inhibition [16] | activity, negative = inhibition [17] | Potency [18]
1 | COCCn1c(=O)cnc2cnc(Nc3ccccc3)nc21 | > 11.4 µM (inactive) | 1 µM (active) | > 9.22 µM (inactive) | > 46 µM (inactive) | inactive | inactive | -9% (inactive) | -2.6 | -12.1 | 3.55 µM (active) | 3.16 µM (active) | 2.82 µM (active) | inactive | inactive | – | – | – | – | – | –
2 | CN1CCN(c2ncc3nc(-c4cccc(C#N)c4)c(=O)n(Cc4ccc(F)cc4)c3n2)CC1 | > 11.4 µM (inactive) | inactive | > 9.22 µM (inactive) | > 46 µM (inactive) | inactive | inactive | -3.63% (inactive) | 1.09 | -4.23 | inactive | inactive | inactive | inactive | inactive | inactive | 3.16 µM (active) | – | – | – | –
3 | c1cncc(CNc2ncncc2-c2cccnc2)c1 | – | 5.01 µM (active) | > 46 µM (inactive) | > 46 µM (inactive) | inactive | inactive | 2.51% (inactive) | 25.3 | 26.2 | inactive | inactive | inactive | inactive | inactive | inactive | – | 3.11% (inactive) | 1.94% (inactive) | 12.2% (inactive) | 2 µM (active)
4 | CN1CCN(c2ncc3nc(-c4cc(F)cc(F)c4)c(=O)n(CCc4ccccc4)c3n2)CC1 | > 11.4 µM (inactive) | inactive | > 9.22 µM (inactive) | > 46 µM (inactive) | inactive | inactive | -3.87% (inactive) | 10.6 | 3.66 | inactive | inactive | inactive | inactive | inactive | inactive | 3.16 µM (active) | – | – | – | –
5 | COCCNc1ncnc2ccc(-c3cccc(OC)c3)cc12 | > 11.4 µM (inactive) | 0.794 µM (active) | > 46 µM (inactive) | > 46 µM (inactive) | inactive | inactive | -4.77% (inactive) | -9.38 | -14.2 | 0.708 µM (active) | 0.562 µM (active) | 0.501 µM (active) | inactive | inactive | inactive | – | – | – | -27.4% (inactive) | –
